68 molecules from PubChem BioAssay AID1259421 (Broad Institute, 2018) can be followed below.

Where “and” joins values, the source holds several entries; their conditions need not be identical. Equal values may be shown once. The campaign covered roughly 6,400 compounds. About 610 (9.5%) were called active. The sample holds actives, similar compounds and a random draw of the others, so the mix is not that of the screen. No stated cut-off is given here; in the data, active means activity change below about -70%; inconclusive means no clear call, values can overlap the other calls; inactive means above that. A structure can be active in one record and inactive in another.

The nature of this test: Toxoplasma gondii ME49Luc growth in HeLa cells, luciferase, no IFN-y, primary screen (AID 1259421). The settings on record: T. gondii ME49Luc in HeLa, 72 h, stronger effect = lower value, concentration not given here.
For `Cc1c(OCC(F)(F)F)ccnc1C[S@@](=O)c1nc2ccccc2[nH]1`, the activity change, negative = inhibition was 83.6% (inactive). The figure for `Cn1cc(C(=O)[C@@H]2CCc3nc[nH]c3C2)c2ccccc21` is 3.43% (inactive). On to `CCn1c(=O)[nH]c2ccccc21`, for which the activity change, negative = inhibition is 10.3% (inactive) and 2.46% (inactive).

With `C=C[C@@]1(C)CC(=O)[C@]2(O)[C@@]3(C)[C@@H](O)CCC(C)(C)[C@@H]3[C@H](OC(=O)CCN(C)C)[C@H](OC(C)=O)[C@@]2(C)O1`, the activity change, negative = inhibition is 0.0952% (inactive).

With `O=c1[nH]cnc2ccccc12`, the activity change, negative = inhibition is 0.966% (inactive) and 1.04% (inactive). On to `COc1cc(OC)c2c(=O)cc(-c3ccccc3)oc2c1`, for which the activity change, negative = inhibition was 147% (inactive). As to `COc1cc2c(c(OC)c1OC)-c1c(cc3c(c1OC)OCO3)C[C@H](C)[C@@H](C)C2`, the activity change, negative = inhibition was 13.7% (inactive).

On to `Clc1ccc(COC(Cn2ccnc2)c2ccc(Cl)cc2Cl)cc1` (stereo not drawn), for which the activity change, negative = inhibition is -77.4% (active) and -87.9% (active). `CCO[C@@H](Cc1ccc(OCCc2ccc(OS(C)(=O)=O)cc2)cc1)C(=O)O`: the activity change, negative = inhibition is 11% (inactive).

Turning to `NC(=O)Nc1sc(-c2ccc(F)cc2)cc1C(N)=O`, the activity change, negative = inhibition was 12.6% (inactive). With `Cc1oc2nc3c(c(NC(=O)CN4CCCC4=O)c2c1C)CCCC3`, the activity change, negative = inhibition is 1.4% (inactive). Regarding `C[C@@H]1O[C@@]2(CS1)CN1CCC2CC1` (racemic), the activity change, negative = inhibition was 6.56% (inactive). For `Nc1ncn([C@H]2C[C@H](O)[C@@H](CO)O2)c(=O)n1`, the activity change, negative = inhibition is 35.6% (inactive).

For `CCc1nc(-c2cccc(C)c2)c(-c2ccnc(NC(=O)c3ccccc3)c2)s1`, the activity change, negative = inhibition is -91.2% (active). `COc1ccc2cc(-c3nc(-c4ccc(S(C)=O)cc4)[nH]c3-c3ccncc3)ccc2c1` (stereo not drawn): the activity change, negative = inhibition is -51.3% (inactive). Turning to `CO/N=C(\C(=O)N[C@@H]1C(=O)N2C(C(=O)O)=C(CSC(=O)c3ccco3)CS[C@H]12)c1csc(N)n1`, the activity change, negative = inhibition is 17.6% (inactive) and -30.2% (inactive). On to `Cc1nc(N)sc1-c1ccnc(Nc2ccc(N3CCOCC3)cc2)n1`, for which the activity change, negative = inhibition was -80.3% (active). Take `COc1ccc([C@H]2COc3c(ccc(O)c3OC)C2)c(OC)c1O`: the activity change, negative = inhibition was 8.53% (inactive). Turning to `Clc1ccc(CSC(Cn2ccnc2)c2ccc(Cl)cc2Cl)cc1` (stereo not drawn), the activity change, negative = inhibition is -80.3% (active) and -86.4% (active). In the case of `C#C[C@]1(O)CC[C@H]2[C@@H]3CCc4cc(O)ccc4[C@H]3CC[C@@]21C`, the activity change, negative = inhibition is -81.1% (active). For `CC[C@@]1(O)C(=O)OCc2c1cc1n(c2=O)Cc2cc3c([N+](=O)[O-])cccc3nc2-1`, the activity change, negative = inhibition is -85.8% (active). For `Clc1ccc(COC(Cn2ccnc2)c2ccc(Cl)cc2Cl)c(Cl)c1` (stereo not drawn), the activity change, negative = inhibition is -91.6% (active). Consider `Cc1cc(N2CCOCC2)ccc1Nc1nc(NC2CCCCC2)c2[nH]cnc2n1`, for which the activity change, negative = inhibition was -50.9% (inactive).

As for `CC[C@H](CO)Nc1nc(NCc2ccc(-c3ccccn3)cc2)c2ncn(C(C)C)c2n1`, the activity change, negative = inhibition is -75.6% (active).

Take `CN1C2CC(OC(=O)C(CO)c3ccccc3)CC1C1OC12` (stereo not drawn): the activity change, negative = inhibition was 11.1% (inactive). The figure for `O=c1[nH]c(=O)c2[nH]c(=O)[nH]c2[nH]1` is 3.85% (inactive); for `CCNC(=O)Nc1ccc(-c2nc3c(c(N4CCOC[C@@H]4C)n2)CCN(C2COC2)C3)cc1` it is -37.1% (inactive). Turning to `CC(=O)O[C@]1(C(C)=O)CC[C@H]2[C@@H]3C=C(C)C4=CC(=O)CC[C@@H]4[C@H]3CC[C@@]21C`, the activity change, negative = inhibition was 8.45% (inactive). Take `CC(COc1ccccc1)NC(C)[C@H](O)c1ccc(O)cc1` (stereo partly drawn): the activity change, negative = inhibition was 7.25% (inactive) and 9.37% (inactive).

For the molecule `CC(C)C[C@H](NC(=O)CNC(=O)c1cc(Cl)ccc1Cl)B1OC(=O)CC(CC(=O)O)(C(=O)O)O1` (stereo partly drawn), the activity change, negative = inhibition was -87.8% (active). Consider `COc1cc2ncnc(Nc3ccc(O)c(Br)c3)c2cc1OC`, for which the activity change, negative = inhibition was -58.4% (inactive). The figure for `CC(=O)O[C@@H]1CC2C(C)(C)C(=O)CC[C@]2(C)C2CC[C@@]3(C)[C@H](c4ccoc4)OC(=O)C4OC43[C@@]21C` (stereo partly drawn) is 21.5% (inactive); for `O=C1c2cccc(O)c2C(=O)c2c(O)cc(CO)cc21` it is -11.5% (inactive); for `Fc1ccc(C(c2ccccc2)(c2ccccc2F)n2ccnc2)cc1` (stereo not drawn) it is -44.6% (inactive).

Turning to `Nc1ncnc2c1ncn2[C@@H]1O[C@H](C[C@@H](N)CC[C@H](N)C(=O)O)[C@@H](O)[C@H]1O`, the activity change, negative = inhibition is -5.35% (inactive). To `CC(C)(C(=O)O)c1ccc(C(O)CCCN2CCC(C(O)(c3ccccc3)c3ccccc3)CC2)cc1` (stereo not drawn) belongs 4.73% (inactive) and 3.69% (inactive); to `CC1(C)S[C@H]2[C@@H](NC(=O)[C@@H](NC(=O)N3CCN(S(C)(=O)=O)C3=O)c3ccccc3)C(=O)N2[C@@H]1C(=O)O`, 5.45% (inactive); to `OCC1OC2OC3C(CO)OC(OC4C(CO)OC(OC5C(CO)OC(OC6C(CO)OC(OC7C(CO)OC(OC8C(CO)OC(OC1C(O)C2O)C(O)C8O)C(O)C7O)C(O)C6O)C(O)C5O)C(O)C4O)C(O)C3O` (stereo not drawn), 1.48% (inactive). Take `CN1CCCC(CN2c3ccccc3Sc3ccccc32)C1` (stereo not drawn): the activity change, negative = inhibition was 11.8% (inactive) and 21.2% (inactive). `O=C(O)c1cc(N(Cc2ccccc2O)Cc2ccccc2O)ccc1O`: the activity change, negative = inhibition is 2.11% (inactive). On to `C[C@@H]1C(=O)O[C@H]2CC34[C@H]5C[C@@H](C(C)(C)C)[C@]36[C@@H](OC(=O)[C@@H]6O)O[C@@]4(C(=O)O5)[C@]21O` (stereo partly drawn), for which the activity change, negative = inhibition was 5.52% (inactive).

As to `CC(=O)O[C@@H]1CC2C(C)(CC[C@H](O)C2(C)C)C2CC[C@]3(C)C(=CC(=O)O[C@H]3c3ccoc3)C21C` (stereo partly drawn), the activity change, negative = inhibition is -5.23% (inactive). In the case of `CN(C)c1ccc(C(=C2C=CC(=[N+](C)C)C=C2)c2ccc(N(C)C)cc2)cc1`, the activity change, negative = inhibition was -90.8% (active) and -81% (active).

As for `O=c1[nH]c2ccccc2c(=O)n1CCCN1CCN(c2ccccc2)CC1`, the activity change, negative = inhibition was 11.8% (inactive). Regarding `NC1(C(=O)O)CC1`, the activity change, negative = inhibition is 13.6% (inactive). Consider `Nc1nc(NCCc2ccc(O)cc2)nc2nc(-c3ccco3)nn12`, for which the activity change, negative = inhibition was -78.9% (active) and -90.1% (active). For the molecule `CC(=O)[C@@]12OC(C)(c3ccccc3)O[C@@H]1C[C@H]1[C@@H]3CCC4=CC(=O)CC[C@]4(C)[C@H]3CC[C@@]12C` (stereo partly drawn), the activity change, negative = inhibition was -52.9% (inactive). Turning to `CCOc1nc2cccc(C(=O)OC(C)OC(=O)OC3CCCCC3)c2n1Cc1ccc(-c2ccccc2-c2nn[nH]n2)cc1` (stereo not drawn), the activity change, negative = inhibition is 26.2% (inactive) and -2.58% (inactive).

Take `Cc1nnc(C(C)C)n1C1CC2CCC(C1)N2CC[C@H](NC(=O)C1CCC(F)(F)CC1)c1ccccc1` (stereo partly drawn): the activity change, negative = inhibition is 10.7% (inactive) and 30.6% (inactive). As for `OC1O[C@@H]2COC(c3ccccc3)O[C@H]2[C@H](O)[C@H]1O` (stereo partly drawn), the activity change, negative = inhibition is 36.7% (inactive).

For `CCCCCCCCCCCCCCCCCCc1ccc(C(=O)/C=C/C(=O)O)cc1`, the activity change, negative = inhibition was 11.8% (inactive). On to `CCCn1c(=O)c2[nH]c(C34CC5CC(CC3C5)C4)nc2n(CCC)c1=O`, for which the activity change, negative = inhibition is -9.56% (inactive). To `OC(c1ccccc1)C1CCN(CCc2ccccc2)CC1` (stereo not drawn) belongs 5.4% (inactive) and 0.692% (inactive); to `Cc1ccc(CC2(O)CCN(CCOc3ccc(O)cc3)CC2)cc1`, -6.15% (inactive) and -9.12% (inactive). The figure for `COc1ccc(C[C@H](NC(=O)[C@H](C)NC(=O)CN2CCOCC2)C(=O)N[C@@H](Cc2ccccc2)C(=O)[C@]2(C)CO2)cc1` is -76% (active). The figure for `Cc1cc(C(C)Nc2ccccc2)c2nc(N3CCOCC3)cc(=O)n2c1` (stereo not drawn) is 14.5% (inactive); for `Cc1cccc(C)c1NC(=O)/N=C1/CCCN1C` it is 6.63% (inactive); for `Cc1occc(=O)c1O` it is -2.72% (inactive). For `Nc1nccc2c1ncn2[C@@H]1C=C(CO)[C@@H](O)[C@H]1O`, the activity change, negative = inhibition was -74.6% (active) and -68.5% (inactive). Consider `COc1c(-c2coc3cc4c(cc3c2=O)CC(O)C(C)(C)O4)ccc2c1C=CC(C)(C)O2` (stereo not drawn), for which the activity change, negative = inhibition was -80% (active). To `CCNC(=O)c1noc(-c2cc(C(C)C)c(O)cc2O)c1-c1ccc(CN2CCOCC2)cc1` belongs -87.9% (active); to `Cc1oncc1C(=O)Nc1ccc(C(F)(F)F)cc1`, 165% (inactive) and 187% (inactive). The figure for `CCCc1nc(C(C)(C)O)c(C(=O)OCc2oc(=O)oc2C)n1Cc1ccc(-c2ccccc2-c2nn[nH]n2)cc1` is 2.42% (inactive) and 2.73% (inactive); for `CC(C)C1C(=O)N(S(C)(=O)=O)[C@@H]2CCN(C(=O)/C=C/CN3CCCCC3)[C@@H]12` (stereo partly drawn) it is 12% (inactive). Turning to `C[N+](C)(CCOc1ccccc1)Cc1ccccc1`, the activity change, negative = inhibition is 13.6% (inactive). Regarding `CC(C)(O)[C@H]1CC[C@@](C)([C@H]2[C@@H](O)C[C@@]3(C)[C@@H]4C[C@H](O[C@@H]5O[C@H](CO)[C@@H](O)[C@H](O)[C@H]5O)[C@H]5C(C)(C)[C@@H](O[C@@H]6OC[C@@H](O)[C@H](O)[C@H]6O)CC[C@@]56C[C@@]46CC[C@]23C)O1`, the activity change, negative = inhibition was 3% (inactive). Turning to `CCCn1c(=O)c2[nH]cnc2n(-c2ccc(Cl)cc2)c1=O`, the activity change, negative = inhibition was 15.7% (inactive) and 11% (inactive). To `CO/N=C(/C(=O)N[C@@H]1C(=O)N2C(C(=O)OCOC(=O)C(C)(C)C)=C(/C=C/c3scnc3C)CS[C@H]12)c1csc(N)n1` belongs 2.91% (inactive).
